# From PubChem BioAssay (Tox21)
# Unmarked numbers belong to inactive results. Calls of active or inactive are those of the source. Calls come from the whole dose curve; as a rule, active = well fitted curve in the direction sought with a large enough effect in the repeat runs; inconclusive = weak or mixed curves; inactive = flat fitted curve, though single readings scatter.
# Test: qHTS assay to test for compound auto fluorescence at 460 nm (blue) in HEK293 cell free culture (AID 720681)
# Details: cell-free medium, autofluorescence 405/460 nm (blue); series mostly up to 46 µM; fluorescence, % of fluorescent control: at the top concentration
# From the text: U.S. Tox21 Program National Center for Advancing Translational Sciences [NCATS] NIH Chemical Genomics Center [NCGC] U.S. Environmental Protection Agency [EPA] National Institutes of Environmental Health Sciences [NIEHS] National Toxicology Program [NTP] U.S. Food and Drug Administration [FDA] Tox21 Assay Overview: Compound auto fluorescence often interferes with screening of the compound library against various biological targets and signaling pathways. Some of these compounds may have fluorophoric properties. Such properties may interfere with the assay outputs resulting in false positives and/or negatives. To decrease such complications and ensure the compound activities are relevant in terms of biological response, the Tox21 10K compound library was screened for auto fluorescence. From the fluorophores used as reporter signals in our screening assays, the auto fluorescence equivalencies of compounds against three fluorophores have been evaluated: Triamterene, Fluorescein and Rose Bengal sodium for blue, green and red fluorescence, respectively. The fluorescence intensities were measured using Excitation/Emission wavelengths at 405/460nm, 485/535nm and 540/590nm for blue, green and red labels, respectively. This assay includes the blue fluorescence data.
# Tox21 Assay Protocol Summary: 5 uL of culture medium (DMEM containing 10% FBS) per well was dispensed into black wall/clear bottom 1536-well plates using a Multidrop Combi Dispenser (ThermoFisher Scientific, Waltham, MA). After 23 nL compound or DMSO vehicle was transferred into assay plate by a pintool work station (Kalypsys, San Diego, CA), fluorescence intensities in the assay plates were measured by an Envision (PerkinElmer, Shelton, CT) plate reader using three labels for measuring blue, green and red fluorescence at […] 460, 535 and 590nm respectively.
# % is set by controls: 0 for no effect and ±100 for the full control effect; potency is the fitted concentration of half-maximal effect.
Compound,"fluorescence, % of fluorescent control",Potency
O=P(O)(O)OP(=O)(O)OP(=O)(O)O,0.0279%,–
Cc1cc(N)c2ccccc2[n+]1CCCCCCCCCC[n+]1c(C)cc(N)c2ccccc21,0.129% [at 18.6 µM],–
NC(=S)NS(=O)(=O)c1ccc(N)cc1,0.0687%,–
CCN(CC)C(=O)[C@]1(c2ccccc2)C[C@@H]1CN,-0.0846%,–
NC(N)=NCCCCN=C(N)N,-0.03%,–
CCCCC[C@H](O)/C=C/[C@@H]1[C@@H](C/C=C\CCCC(=O)O)[C@@H](O)C[C@H]1O,–,inactive
CC12CCC(C[N+](C)(CCC[N+](C)(C)C)C1)C2(C)C (stereo not given),0.0056%,–
CC(C)CCC[C@@H](C)[C@H]1CC[C@H]2[C@@H]3CC[C@@H]4C[C@H](O)CC[C@]4(C)[C@H]3CC[C@]12C,-0.197%,–
c1ccc(-n2cnnn2)cc1,0.0204%,–
O=C(O)c1cc(=O)c2c3nc4ccccc4oc-3cc(=O)c2[nH]1,2.43%,–
Cc1cn([C@H]2C[C@H](O)[C@@H](CO)O2)c(=O)[nH]c1=O,-0.102%,–
CN(Cc1ccccc1)Cc1ccccc1,0.117%,–
CC/C(=C(/CC)c1ccc(OP(=O)(O)O)cc1)c1ccc(OP(=O)(O)O)cc1,-0.0146%,–
Nc1c(CC(=O)O)cccc1C(=O)c1ccccc1,–,inactive
CC(C)COC(=O)OCN1C(=O)CN(CCN2CC(=O)N(COC(=O)OCC(C)C)C(=O)C2)CC1=O,-0.15%,–
CC(C)C[C@@H](NC(=O)[C@@H](O)[C@H](N)Cc1ccccc1)C(=O)O,-0.286%,–
CN[C@H]1CC[C@@H](c2ccc(Cl)c(Cl)c2)c2ccc(S(N)(=O)=O)cc21,0.281% [at 91.3 µM],–
O=C1c2ccccc2CN2C(=O)c3ccccc3CN12,-0.179%,–
C=N[C@@H](C(=O)N[C@@H]1C(=O)N2[C@@H]1SC(C)(C)[C@@H]2C(=O)O)c1ccccc1,2.33%,–
CON=C1C[C@]2(C[C@@H]3C[C@@H](C/C=C(\C)C[C@@H](C)/C=C/C=C4\CO[C@@H]5[C@H](O)C(C)=C[C@@H](C(=O)O3)[C@]45O)O2)O[C@H](/C(C)=C/C(C)C)[C@H]1C,–,inactive

Compound,"fluorescence, % of fluorescent control",Potency
C[C@@H]1C[C@H]2[C@@H]3C[C@H](F)C4=CC(=O)C=C[C@]4(C)[C@@]3(Cl)[C@@H](O)C[C@]2(C)[C@H]1C(=O)COC(=O)C(C)(C)C,-0.0558%,–
CO[C@H](C(=O)[C@@H](O)[C@@H](C)O)C1Cc2cc3cc(O[C@H]4C[C@@H](O[C@H]5C[C@@H](O)[C@H](O)[C@@H](C)O5)[C@@H](O)[C@@H](C)O4)c(C)c(O)c3c(O)c2C(=O)[C@H]1O[C@H]1C[C@@H](O[C@H]2C[C@@H](O[C@H]3C[C@](C)(O)[C@H](O)[C@@H](C)O3)[C@H](O)[C@@H](C)O2)[C@H](O)[C@@H](C)O1 (stereo not given in full),–,inactive
COc1cc([C@@H]2c3cc4c(cc3[C@@H](O[C@@H]3O[C@@H]5CO[C@@H](C)O[C@H]5[C@H](O)[C@H]3O)[C@H]3COC(=O)[C@H]23)OCO4)cc(OC)c1O,–,inactive
CN(C[C@@H](CC[N+]12CCC(C3CCCCC3)(CC1)CC2)c1ccc(Cl)c(Cl)c1)C(=O)c1cc(C(F)(F)F)cc(C(F)(F)F)c1,-0.148% [at 91.3 µM],–
CC/C=C\C/C=C\C/C=C\C/C=C\C/C=C\C/C=C\CCC(=O)O,1.9%,–
C=C1[C@@H]2CC[C@@H](C2)C1(C)C,0.0386%,–
O=P(O)(O)CP(=O)(O)O,0.208%,–
CC(C)=CCC/C(C)=C/CC/C(C)=C/CC/C(C)=C/CC1=C(C)C(=O)c2ccccc2C1=O,–,inactive
COc1cc(/C=C/C(=O)CC(=O)/C=C/c2ccc(O)c(OC)c2)ccc1O,3.04%,–
COc1cc(NS(C)(=O)=O)ccc1Nc1c2ccccc2nc2ccccc12,–,12.6 µM (active)
CC1(C)CCC(NC(=O)[C@@H](N)CCC(=O)O)CC1,-0.0877%,–
O=S(=O)(O)CC(S)CS (stereo not given),-0.0986%,–
COC(=O)[C@H]1[C@H]2C[C@H]3c4[nH]c5ccccc5c4CCN3C[C@H]2CC[C@@H]1O,4.42%,–
Cc1cnc(C(=O)O)c[n+]1[O-],–,inactive
O=C(O)COc1ccc(C(=O)c2cccs2)c(Cl)c1Cl,–,inactive
CCCCCCCCCCCCCC(=O)OCC(COP(=O)([O-])OCC[N+](C)(C)C)OC(=O)CCCCCCCCCCCCC (stereo not given),0.164%,–
CC(C)(Oc1ccc(C2CCCc3ccccc32)cc1)C(=O)O (stereo not given),-0.159%,–
Cc1cc(-c2ccc(N=Nc3ccc4c(S(=O)(=O)O)cc(S(=O)(=O)O)c(N)c4c3O)c(C)c2)ccc1N=Nc1ccc2c(S(=O)(=O)O)cc(S(=O)(=O)O)c(N)c2c1O,–,inactive
Cc1cc(=O)c(C(=O)N[C@@H](C(=O)N[C@@H]2C(=O)N3C(C(=O)O)=C(CSc4nnnn4C)CS[C@H]23)c2ccc(O)cc2)c[nH]1,0.0127%,–
O=C(Cn1cnnn1)N[C@@H]1C(=O)N2C(C(=O)O)=C(CSc3nncs3)CS[C@H]12,–,inactive
